# From publication PMC5540273 (PLoS ONE, 2017)
# Where “and” joins values, the source holds several entries; their conditions need not be identical. Equal entries are not always repeated. Where two headings read alike, the source gives them in different places.
# Legend:
# [1] = tested on: ACVR2B; details: n = 1
# [2] = tested on: ACVRL1; details: concentration: 1 μM, replicates: in singlicate; n = 1
# [3] = tested on: T1, ADCK3; details: n = 1
# T1 construct: gene CABC1
# [4] = tested on: ADCK4; details: n = 1
# [5] = tested on: AKT1; details: concentration: 1 μM, replicates: in singlicate; n = 1
# [6] = tested on: AKT2; details: n = 1
# [7] = tested on: AKT3; details: concentration: 1 μM, replicates: in singlicate; n = 1
# [8] = tested on: ALK; details: n = 1
# [9] = tested on: T2, AMPK-alpha1; details: n = 1
# T2 construct: gene PRKAA1
# [10] = tested on: T3, AMPK-alpha2; details: n = 1
# T3 construct: gene PRKAA2
# [11] = tested on: ANKK1; details: n = 1
# [12] = tested on: T4, ARK5; details: n = 1
# T4 construct: gene NUAK1
# [13] = tested on: T5, ASK1; details: n = 1
# T5 construct: gene MAP3K5
# [14] = tested on: T6, ASK2; details: n = 1
# T6 construct: gene MAP3K6
# [15] = tested on: AURKA; details: n = 1
# [16] = tested on: AURKB; details: n = 1
# [17] = tested on: AURKC; details: n = 1
# [18] = tested on: AXL; details: n = 1
# [19] = tested on: T7, BIKE; details: n = 1
# T7 construct: gene BMP2K
# [20] = tested on: BLK; details: n = 1
# [21] = concentration: 1 μM,replicates: in singlicate, 1 µM
# [22] = concentration: 1 μM, replicates: in singlicate
# 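Also: KINOMEscan kinase panel screen.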
smiles,measurement,setting,value
CSc1nn2c(=O)cc(N3CCOCC3)nc2n1Cc1cccc(C(F)(F)F)c1C [GSK2363608],%Inh,[1]; [21],3% and 0%
same,%Inh,[2],0%
same,%Inh,[3]; [21],5% and 0%
same,%Inh,[4]; [21],31% and 22%
same,%Inh,[5],0%
same,%Inh,[6]; [21],9% and 13%
same,%Inh,[7],0%
same,%Inh,[8]; [21],23% and 31%
same,%Inh,[9]; [21],0% and 2%
same,%Inh,[10]; [21],14% and 0%
same,%Inh,[11]; [21],0% and 10%
same,%Inh,[12]; [21],13% and 8%
same,%Inh,[13]; [21],14% and 0%
same,%Inh,[14]; [21],86% and 7%
same,%Inh,[15]; [21],0% and 1%
same,%Inh,[16]; [21],0% and 29%
same,%Inh,[17]; [21],24% and 0%
same,%Inh,[18]; [21],3% and 4%
same,%Inh,[19]; [21],20% and 0%
same,%Inh,[20]; [21],8% and 9%
COc1cc2ncnc(Nc3ccc4nc(-c5ccccc5)[nH]c4c3)c2cc1OC.Cl [GW282450],%Inh,[1]; [22],0%
same,%Inh,[2],0%
same,%Inh,[3]; [22],10%
same,%Inh,[4]; [22],16%
same,%Inh,[5],0%
same,%Inh,[6]; [22],0%
same,%Inh,[7],0%
same,%Inh,[8]; [22],0%
same,%Inh,[9]; [22],0%
same,%Inh,[10]; [22],0%
same,%Inh,[11]; [22],16%
same,%Inh,[12]; [22],0%
same,%Inh,[13]; [22],0%
same,%Inh,[14]; [22],0%
same,%Inh,[15]; [22],99.1%
same,%Inh,[16]; [22],28%
same,%Inh,[17]; [22],48%
same,%Inh,[18]; [22],23%
same,%Inh,[19]; [22],14%
same,%Inh,[20]; [22],26%
Cc1ccc(C(=O)Nc2ccc(Nc3ccnc4cc(-c5ccccn5)ccc34)cc2O)cc1.Cl [GW440146],%Inh,[1]; [22],25%
same,%Inh,[2],0%
same,%Inh,[3]; [22],0%
same,%Inh,[4]; [22],0%
same,%Inh,[5],0%
same,%Inh,[6]; [22],19%
same,%Inh,[7],0%
same,%Inh,[8]; [22],27%
same,%Inh,[9]; [22],4%
same,%Inh,[10]; [22],15%
same,%Inh,[11]; [22],33%
same,%Inh,[12]; [22],0%
same,%Inh,[13]; [22],0%
same,%Inh,[14]; [22],0%
same,%Inh,[15]; [22],29%
same,%Inh,[16]; [22],80%
same,%Inh,[17]; [22],90.1%
same,%Inh,[18]; [22],0%
same,%Inh,[19]; [22],39%
same,%Inh,[20]; [22],98.4%
Fc1cccc(COc2nnc(-c3ccc4c(c3)CCO4)o2)c1,%Inh,[1]; [22],100%
same,%Inh,[2],0%
same,%Inh,[3]; [22],0%
same,%Inh,[4]; [22],0%
same,%Inh,[5],0%
same,%Inh,[6]; [22],20%
same,%Inh,[7],11%
same,%Inh,[8]; [22],7%
same,%Inh,[9]; [22],6%
same,%Inh,[10]; [22],0%
same,%Inh,[11]; [22],0%
same,%Inh,[12]; [22],5%
same,%Inh,[13]; [22],0%
same,%Inh,[14]; [22],23%
same,%Inh,[15]; [22],15%
same,%Inh,[16]; [22],37%
same,%Inh,[17]; [22],0%
same,%Inh,[18]; [22],0%
same,%Inh,[19]; [22],0%
same,%Inh,[20]; [22],0%
Cn1cncc1-c1ccc2ncnc(Nc3ccc(OCc4ccccc4)cc3)c2c1 [GW320571],%Inh,[1]; [22],16%
same,%Inh,[2],23%
same,%Inh,[3]; [22],27%
same,%Inh,[4]; [22],15%
same,%Inh,[5],0%
same,%Inh,[6]; [22],20%
same,%Inh,[7],10%
same,%Inh,[8]; [22],21%
same,%Inh,[9]; [22],35%
same,%Inh,[10]; [22],20%
same,%Inh,[11]; [22],0%
same,%Inh,[12]; [22],72%
same,%Inh,[13]; [22],16%
same,%Inh,[14]; [22],7%
same,%Inh,[15]; [22],0%
same,%Inh,[16]; [22],100%
same,%Inh,[17]; [22],38%
same,%Inh,[18]; [22],10%
same,%Inh,[19]; [22],23%
same,%Inh,[20]; [22],13%
O=C(Nc1n[nH]c2nc(-c3nccs3)c(Br)cc12)C1CCCC1 [SB-742609],%Inh,[1]; [22],11%
same,%Inh,[2],0%
same,%Inh,[3]; [22],0%
same,%Inh,[4]; [22],14%
same,%Inh,[5],0%
same,%Inh,[6]; [22],10%
same,%Inh,[7],1%
same,%Inh,[8]; [22],26%
same,%Inh,[9]; [22],0%
same,%Inh,[10]; [22],18%
same,%Inh,[11]; [22],0%
same,%Inh,[12]; [22],0%
same,%Inh,[13]; [22],0%
same,%Inh,[14]; [22],13%
same,%Inh,[15]; [22],0%
same,%Inh,[16]; [22],13%
same,%Inh,[17]; [22],11%
same,%Inh,[18]; [22],0%
same,%Inh,[19]; [22],0%
same,%Inh,[20]; [22],31%
O=c1cc(N2CCOCC2)nc2n(Cc3cccc(Cl)c3Cl)ccn12 [GSK2286295],%Inh,[1]; [22],3%
same,%Inh,[2],0%
same,%Inh,[3]; [22],27%
same,%Inh,[4]; [22],6%
same,%Inh,[5],0%
same,%Inh,[6]; [22],13%
same,%Inh,[7],10%
same,%Inh,[8]; [22],48%
same,%Inh,[9]; [22],0%
same,%Inh,[10]; [22],16%
same,%Inh,[11]; [22],5%
same,%Inh,[12]; [22],24%
same,%Inh,[13]; [22],0%
same,%Inh,[14]; [22],0%
same,%Inh,[15]; [22],12%
same,%Inh,[16]; [22],18%
same,%Inh,[17]; [22],23%
same,%Inh,[18]; [22],100%
same,%Inh,[19]; [22],24%
same,%Inh,[20]; [22],35%
Cc1cccc(-c2nc(-c3ccc(S(C)(=O)=O)cc3)sc2-c2ccnc(NCCc3ccccc3)c2)c1,%Inh,[1]; [22],3%
same,%Inh,[2],0%
same,%Inh,[3]; [22],0%
same,%Inh,[4]; [22],12%
same,%Inh,[5],14%
same,%Inh,[6]; [22],6%
same,%Inh,[7],12%
same,%Inh,[8]; [22],0%
same,%Inh,[9]; [22],0%
same,%Inh,[10]; [22],17%
same,%Inh,[11]; [22],7%
same,%Inh,[12]; [22],11%
same,%Inh,[13]; [22],0%
same,%Inh,[14]; [22],0%
same,%Inh,[15]; [22],0%
same,%Inh,[16]; [22],14%
same,%Inh,[17]; [22],0%
same,%Inh,[18]; [22],0%
same,%Inh,[19]; [22],9%
same,%Inh,[20]; [22],16%
O=C(O)COc1ncnc2cc(-c3ccc4[nH]ncc4c3)sc12,%Inh,[1]; [22],0%
same,%Inh,[2],6%
same,%Inh,[3]; [22],0%
same,%Inh,[4]; [22],0%
same,%Inh,[5],0%
same,%Inh,[6]; [22],22%
same,%Inh,[7],17%
same,%Inh,[8]; [22],0%
same,%Inh,[9]; [22],13%
same,%Inh,[10]; [22],18%
same,%Inh,[11]; [22],12%
same,%Inh,[12]; [22],0%
same,%Inh,[13]; [22],0%
same,%Inh,[14]; [22],0%
same,%Inh,[15]; [22],45%
same,%Inh,[16]; [22],28%
same,%Inh,[17]; [22],0%
same,%Inh,[18]; [22],21%
same,%Inh,[19]; [22],0%
same,%Inh,[20]; [22],1%
Cc1cccc(-c2nc(C)cc(Nc3ccncc3)n2)n1 [GSK257997],%Inh,[1]; [22],7%
same,%Inh,[2],0%
same,%Inh,[3]; [22],18%
same,%Inh,[4]; [22],24%
same,%Inh,[5],0%
same,%Inh,[6]; [22],3%
same,%Inh,[7],0%
same,%Inh,[8]; [22],20%
same,%Inh,[9]; [22],3%
same,%Inh,[10]; [22],12%
same,%Inh,[11]; [22],0%
same,%Inh,[12]; [22],0%
same,%Inh,[13]; [22],0%
same,%Inh,[14]; [22],0%
same,%Inh,[15]; [22],21%
same,%Inh,[16]; [22],0%
same,%Inh,[17]; [22],13%
same,%Inh,[18]; [22],7%
same,%Inh,[19]; [22],21%
same,%Inh,[20]; [22],32%
